Measurements from PubChem BioAssay AID485297 (National Center for Advancing Translational Sciences (NCATS), 2010).
Among all 320,000 compounds or so, about 9,100 (2.8%) were called active. About 3% were inconclusive and are not listed. Calls come from the whole dose curve; as a rule, active = well fitted activation curve with a large enough effect; inconclusive = small, poorly fitted or top-dose-only effect; inactive = no such curve, though single readings can be large or run the other way. The entries come from a sample that favours actives as a whole.

experiment: qHTS Assay for Rab9 Promoter Activators; details: Huh7 Rab9 promoter-luciferase reporter, luminescence, 24 h; series mostly up to 9.22 µM; activation, negative = inhibition: at the top concentration; note: nearly all actives have a fitted effect of over 60% in size; for activation, negative = inhibition: % of control where 0% means no effect
Procedure, shortened: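 Luciferase signal after 10 min detection reagent at ambient indicates Rab9 promoter upregulation; stably transfected Huh7 cells were treated 24 h with compound in DMSO at 37 °C, 5% CO2.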
Potency is the fitted concentration of half-maximal effect.

SMILES	activation, negative = inhibition	Potency
O=C(Nc1ccc(Br)cn1)c1ccc([N+](=O)[O-])o1	1.22% (inactive)	–
COc1ccccc1C1CCN(C(=S)Nc2ccc(Br)cc2)CC1	3.49% (inactive)	–
CCc1ccc(NC2Nc3cc(C)nn3S2)cc1 (stereo not given)	–	3550 nM (active)
COc1cc(C(c2c(NC(=O)c3ccco3)sc(C)c2C)N2CCOCC2)cc(OC)c1OC (stereo not given)	0.98% (inactive)	–
O=C(CCCCO)c1ccc(O)c(Cl)c1	-2.36% (inactive)	–
COc1ccc(CC2c3cc(OC)c(OC)cc3CC[N+]2(C)CCC(=O)OCCCCCOC(=O)CC[N+]2(C)CCc3cc(OC)c(OC)cc3C2Cc2ccc(OC)c(OC)c2)cc1OC (stereo not given)	-6.08% (inactive)	–
O=C(CSc1ccc(-c2ccco2)nn1)Nc1cccc(F)c1	-1.84% (inactive)	–
COc1ccc(CNC(=O)CNC(=O)c2sc3ccccc3c2Cl)cc1OC	10.1% (inactive)	–
COc1ccc(C(=O)NCC(=O)N/N=C/c2cccnc2)cc1	-4.87% (inactive)	–
CCOc1ccc(C(=O)NCC(=O)N2CCN(c3ccc(C(F)(F)F)cn3)CC2)cc1	-12% (inactive)	–
Cc1cc(O)ccc1-c1cnc2ccccc2n1	22.3% (inactive)	–
O=C(CCc1nc2sc3c(c2c(=O)[nH]1)CCCC3)NCC(=O)Nc1ccccc1Br	-0.0082% (inactive)	–
COc1cccc(OCC(=O)Nc2ccccc2C(N)=O)c1	–	2820 nM (active)
O=C(O)c1ccccc1C(=O)Nc1nc(-c2ccccc2)cs1	2.84% (inactive)	–
CC(C)(C)C1C/C(=C/c2ccco2)C(=O)/C(=C/c2ccco2)C1 (stereo not given)	-4.64% (inactive)	–
Cc1ccc(-c2csc(NC(=O)C3=COCCO3)n2)cc1C	-1.89% (inactive)	–
Nc1ccc(-c2sc(N)nc2-c2ccccc2)cc1	-1.5% (inactive)	–
Cc1nc2ccc(NC(=O)C(F)(F)F)cc2o1	1.46% (inactive)	–
N#Cc1c(NC(=O)CCCl)sc2c1CCCCC2	0.735% (inactive)	–
CC1CCCN(S(=O)(=O)c2ccc(C(=O)Nc3nnc(-c4ccncc4)o3)cc2)C1 (stereo not given)	–	1410 nM (active)
CCN1C(=O)C(=O)N(CC(=O)Nc2cc(C)ccc2C)C1=O	-3.55% (inactive)	–
COc1ccc(OCCNC(=O)c2cc(C3CC3)nc3c2cnn3C(C)C)cc1	-7.29% (inactive)	–

SMILES	activation, negative = inhibition	Potency
COc1ccc(C(=O)N2CCN(c3ccc(C(C)=O)cc3F)CC2)cc1S(=O)(=O)NC1CC1	-4.32% (inactive)	–
COc1ccc2nc(N3CCN(C(=O)c4ccc([N+](=O)[O-])o4)CC3)sc2c1	26.3% (inactive)	–
COc1cccc(C(=O)OCC(=O)c2[nH]c(C)c(C(C)=O)c2C)c1	-7.27% (inactive)	–
C/C=C\C=C\C(=O)N1CC2(CC(c3cccc(NC(=O)/C(C)=C\C)c3)=NO2)C[C@H]1C(N)=O (stereo not given in full)	-10.8% (inactive)	–
COc1cc(OC)cc(-c2c(-c3cccs3)c3cc(-c4ccc(OC)cc4F)ccc3n2C)c1	-4.07% (inactive)	–
COc1ccc(/C=C2\SC(=O)N(CCC(=O)NC3CCS(=O)(=O)C3)C2=O)cc1 (stereo not given)	–	2510 nM (active)
Cc1ccc(NC(=O)C(C)Sc2nnc(C3CC3)n2C2CC2)cc1S(=O)(=O)N1CCOCC1 (stereo not given)	-1.7% (inactive)	–
Cc1ccc(OC(=O)c2c(C)nn(-c3ccccc3)c2C)cc1	–	3160 nM (active)
CC(=O)Nc1cccc(C(=O)OCC(=O)Nc2nnc(-c3ccccc3)o2)c1	-1.13% (inactive)	–
CC(=O)Nc1ccc(-c2csc(NC=C3C(=O)OC(C)(C)OC3=O)n2)cc1	25.5% (inactive)	–
CCCCn1c(N)c(N(CCC(C)C)C(=O)COC(=O)c2ccc(CC)cc2)c(=O)[nH]c1=O	-0.386% (inactive)	–
Cc1ccc(C(=O)Nc2cccc3ncccc23)cc1[N+](=O)[O-]	-3.34% (inactive)	–
Cc1ccccc1-c1cc(C(=O)NCc2cccs2)n(CC2CC(c3cccnc3)=NO2)n1 (stereo not given)	-2.65% (inactive)	–
O=C(NCC1CCCO1)c1cc2c(s1)CCCC2 (stereo not given)	–	2510 nM (active)
O=C(Nc1ccccc1F)c1ccc2c(c1)OCO2	–	2820 nM (active)
CCCCN(C(=O)C(CCSC)N1C(=O)c2ccccc2C1=O)c1c(N)n(CCC)c(=O)[nH]c1=O (stereo not given)	0.148% (inactive)	–
COCCNc1nc2nonc2nc1N1CCCC1c1nccs1 (stereo not given)	-11.2% (inactive)	–
COC(=O)Cc1ccc(OC(=O)C2CCN(S(=O)(=O)c3ccc(OC)c(OC)c3)CC2)cc1	-2.26% (inactive)	–
Cc1ccc(OCC(=O)N2CCN(S(=O)(=O)c3ccc(Cl)s3)CC2)cc1C	-6.05% (inactive)	–
CN(Cc1cccs1)C(=O)CN1C(=O)c2ccccc2S1(=O)=O	22.4% (inactive)	–
Cc1ccc(S(=O)(=O)N2CCCCC2)cc1NC(=O)[C@@H]1CCCN1C(=O)c1cccs1	-3.33% (inactive)	–
CCc1ccccc1OCC(=O)Nc1ccc(C)c(S(=O)(=O)N2CCCCCC2)c1	0.199% (inactive)	–

SMILES	activation, negative = inhibition	Potency
O=C(NCCc1ccc(F)cc1)c1ccc(S(=O)(=O)N2CCCCC2)cc1	-0.716% (inactive)	–
C/C(=N\Nc1nc(Nc2ccccc2)nc(N2CCOCC2)n1)c1cccs1	-9.1% (inactive)	–
O=C(NCCc1csc(-c2ccccc2)n1)c1ccccc1F	6.61% (inactive)	–
COc1cccc(NC(=O)COC(=O)/C=C/c2ccco2)c1	-3.31% (inactive)	–
Nc1nc(COC(=O)CCC(=O)c2ccc(Cl)cc2)nc(Nc2ccccc2)n1	3.11% (inactive)	–
O=S(=O)(c1cccc(S(=O)(=O)N2CCC(n3nnc4ccccc43)CC2)c1)N1CCCCC1	4.03% (inactive)	–
O=C(Nc1cc(C(F)(F)F)ccc1Cl)c1cc2nc3c(c(C(F)(F)F)n2n1)CCCC3	–	1780 nM (active)
O=C(Nc1cccnc1Cl)c1cc(-c2ccccc2O)on1	14.7% (inactive)	–
c1csc(-c2cn3c(n2)SCC3)c1	29.1% (inactive)	–
COc1ccc(C)cc1N(C(=O)Cn1nnc(-c2ccc(C)o2)n1)C(C(=O)NC1CCCC1)c1ccncc1 (stereo not given)	-0.715% (inactive)	–
O=C(C[n+]1cc(Br)cc2ccccc21)c1ccc(F)cc1	-0.744% (inactive)	–
C=CCN(c1ccccc1C(=O)NCC(=O)OCC)S(=O)(=O)c1ccc(C)cc1	-9.66% (inactive)	–
CCOc1ccc(NC(=O)CN(C)C(=O)c2cccc(S(=O)(=O)N3CCCC3)c2)cc1OCC	-0.932% (inactive)	–
Nc1ccc(-c2nnc(-c3ccc(-c4ccccc4)cc3)o2)cc1	–	2510 nM (active)
COc1ccc(NC(=O)CC2SC(N3CCCCC3)=NC2=O)cc1OC (stereo not given)	-4.88% (inactive)	–
CN(C)c1ccnc2sc(C(=O)c3ccccc3)c(N)c12	–	2820 nM (active)
Nc1ccc(Nc2cc(O)c3ncccc3c2)cc1	-37.2% (inactive)	–
COc1ccc(-c2[nH]nc(-c3ccccc3)c2-c2nc3ccccc3[nH]2)cc1	-2.29% (inactive)	–
CC(=O)Nc1ccc(NC(=O)COC(=O)c2ccccc2C(=O)c2ccccc2)cc1	-6.29% (inactive)	–
O=C(COC(=O)c1ccc2ncsc2c1)Nc1ccc(Cl)cc1	1.26% (inactive)	–
Cc1ccc2c(c1)C1CN(C)CCC1N2S(=O)(=O)c1cccc(F)c1 (stereo not given)	-2.38% (inactive)	–
Fc1ccc2nc(N3CCCCC3)sc2c1	–	891 nM (active)

SMILES	activation, negative = inhibition	Potency
Cc1cccc(Nc2nnc(SCC(=O)c3c(N)n(C4CC4)c(=O)[nH]c3=O)s2)c1C	-5.09% (inactive)	–
O=C(/C=C/NCc1ccc(F)cc1)c1ccccc1	4.92% (inactive)	–
CCN(CC)S(=O)(=O)c1ccc(OC)c(NC(=O)CCc2c(C)noc2C)c1	-12.1% (inactive)	–
O=C(CCC(=O)c1ccccc1)NCc1cccc(C(F)(F)F)c1	3.01% (inactive)	–
Cc1ccc(C)c(OCc2cc(C(=O)N3CCN(c4cnccn4)CC3)no2)c1	-1.14% (inactive)	–
COCCCNc1nc2c(-c3cccc(C)c3)nnn2c2ccc(Cl)cc12	12.4% (inactive)	–
O=C(CN1CCCCCC1)Nc1ccc(Br)cc1[N+](=O)[O-]	2.95% (inactive)	–
COc1cccc(NC(=O)CN(C)C(=O)/C=C/c2cn(-c3ccccc3)nc2-c2cccs2)c1	-3.55% (inactive)	–
CC(C)Oc1ccc(S(=O)(=O)N2CCOCC2)cc1NC(=O)C1CCCC1	-0.79% (inactive)	–
O=C(C1CCC1)N1CCN(S(=O)(=O)c2ccc([N+](=O)[O-])cc2)CC1	11.4% (inactive)	–
N#Cc1ccc(C2=CC(=O)C[C@H](c3ccc(Cl)cc3)C2)cc1	-1.27% (inactive)	–
Cc1ccc(-n2c(C)cc(C(=O)CSc3nnc4ccccn34)c2C)cc1	–	398 nM (active)
CC(=O)Nc1ccccc1C(=O)C(=O)Nc1ccc(F)cc1	–	2510 nM (active)
Brc1ccccc1/C=N/Nc1nc2ccccc2o1	–	2820 nM (active)
O=C(OCc1nnc(-c2ccccc2)o1)c1ccc2c(c1)C(=O)N(CCc1ccccc1)C2=O	-10.1% (inactive)	–
Cc1ccc(NC(=O)CCCNC(=O)c2ccc(Cl)cc2)cc1S(=O)(=O)N1CCCCC1	0.323% (inactive)	–
COc1ccc(NC(=S)N2N=CCC2c2ccccc2)cc1 (stereo not given)	–	3160 nM (active)
Nc1nc(SCC(=O)Nc2ccc(Cl)c([N+](=O)[O-])c2)n[nH]1	-2.62% (inactive)	–
COc1ccc(OCc2ccc(-c3nc4ccccc4c(=O)n3N)o2)cc1	–	1260 nM (active)
CSc1ccc(Cl)c(C(=O)OCC(=O)N2CCNC2=O)c1	-0.409% (inactive)	–
COc1cc2ccccc2cc1C(=O)Nc1ccc(NC(=O)c2cccs2)cc1	2.39% (inactive)	–
Cc1[nH]c2ccccc2c1C(=O)C(C)Sc1nnc(C2CC2)o1 (stereo not given)	-3.47% (inactive)	–

SMILES	activation, negative = inhibition	Potency
CC(C)C(=O)Nc1ccc2c(c1)oc1ccccc12	–	891 nM (active)
O=C(Cc1nc2ccccc2[nH]c1=O)c1ccc(Cl)cc1	–	2000 nM (active)
O=C(CSC(=S)N1CCOCC1)c1ccccc1	–	447 nM (active)
O=C(Nc1ccccc1-c1nc2ccccc2[nH]c1=O)c1cccs1	1.89% (inactive)	–
CC(Sc1nnc(C2CC2)n1C1CC1)C(=O)Nc1ccc(C(N)=O)cc1 (stereo not given)	-0.304% (inactive)	–
O=C1c2ccccc2C(=O)N1Cc1cc(-c2ccccc2Cl)no1	0.361% (inactive)	–
CC(C)CCN1CCC(C)(NC(=O)c2ccccc2)C1=O (stereo not given)	-5.81% (inactive)	–
CC(OC(=O)/C=C/c1ccccc1)C(=O)Nc1ccc(C(N)=O)cc1 (stereo not given)	-1.88% (inactive)	–
c1ccc(CN2CCC(N=C3NN=C(c4ccc5c(c4)OCCO5)CS3)CC2)cc1	12.9% (inactive)	–
COc1ccc(-c2cn3ccc(C)cc3n2)cc1	–	112 nM (active)
CCC(C)N(C)C1CCN(C(=S)Nc2ccc(OC)cc2)CC1 (stereo not given)	0.502% (inactive)	–
COCCN(Cc1ccccc1)C(=O)Cc1ccc(S(=O)(=O)N2CCOCC2)s1	-1.26% (inactive)	–
N/C(=N\OC(=O)c1ccc2c(c1)OCO2)c1ccc(Br)cc1	–	3980 nM (active)
COc1ccc(-c2cc(C(=O)NCCCn3ccnc3)no2)cc1	0.776% (inactive)	–
CCOC(=O)N1CCC(NC(=O)c2cnn3ccccc23)CC1	1.89% (inactive)	–
O=C1CCN(C(=S)NCCc2ccccc2)CC1	-4.64% (inactive)	–
O=S(=O)([N-]c1nc2ccccc2nc1-[n+]1ccc(Cc2ccccc2)cc1)c1ccc(Br)s1	-2.42% (inactive)	–
OC(c1nc2ccccc2[nH]1)C(O)C(O)C(O)c1nc2ccccc2[nH]1 (stereo not given)	11.6% (inactive)	–
O=c1oc2ccccc2cc1-c1csc(Nc2ccc(O)cc2)n1	24.9% (inactive)	–
CC(NCC(=O)Nc1ccccc1C(=O)NC1CC1)c1ccccc1Cl (stereo not given)	-1.93% (inactive)	–
O=C(Cn1c(-c2cncs2)nc2ccccc21)NC1CCCC1	-3.47% (inactive)	–
COC(=O)c1cc(Oc2ccc(S(=O)(=O)N3CCOCC3)cc2[N+](=O)[O-])cc(C(=O)OC)c1	-6.91% (inactive)	–
